# Screens as filed in PubChem.
# The entries come from a sample that favours hits as a whole.
# KDM5B inh – Primary screen for KDM5B Histone Demethylases FDH-coupled qHTS; Lysine-specific demethylase 5B (Homo sapiens), Q9UGL1; KDM5B demethylase, FDH-coupled NADH fluorescence (FDH is formaldehyde dehydrogenase); Potency, µM (top dose mostly 57.7 µM), hits mostly inhibitors; actives 2.6% (n = 220,000); AID 1347165, 2019; active = well fitted inhibition curve with a large enough effect; also: nearly all actives have a fitted effect of over 70% in size
#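 Here, H3K4me3 peptide (12.5 µM in substrate mix) is demethylated by KDM5BΔAP, 200 nM final, after 10 min compound exposure. Formaldehyde product is coupled through FDH (0.25 U/mL in mix) to NADH fluorescence; 30-min ΔRFU feeds dose-response curves.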
# Numbers stand for hits; – = inactive.
SMILES,KDM5B inh
Cc1cc(CSc2ncccc2C(=O)Nc2ccnn2Cc2cccnc2)no1,–
Cc1ccc(OCCSc2nnc(COc3ccc(Cl)cc3)n2C)cc1,–
CCOc1ccc(CN2CCCCC23Cc2ccccc2CNC3=O)cc1 (stereo not drawn),–
O=C(CCC1CCCC1)NCCc1noc(-c2ccccc2)n1,–
CC(C)C(NC(=O)c1ccc(C(C)(C)C)cc1)C(=O)OCC(=O)N1CCCC1 (stereo not drawn),–
COc1cccc(NC(=O)Cn2c(N3CCN(c4ccccc4)CC3)nc(C)cc2=O)c1,–
COC(=O)c1ccc(CN(C)C(=O)CCc2ncc(-c3ccccc3F)o2)cc1,–
COCCN1C(=O)c2cccn2CC1CNC(=O)c1[nH]nc2c1COc1ccccc1-2 (stereo not drawn),28.2µM
COc1ccc(OC)c(NC(=O)c2c(-n3cnnn3)sc(C)c2C)c1,–
Cc1nn(C)c(C)c1C(=O)N[C@@H]1CN(c2ncccn2)C[C@H]1CO,20µM
NC(=O)c1cccc(-c2ncc3c(n2)OCCN(c2ccccc2)C3=O)c1,–
Cn1ncc(N2CCOC(CCNC(=O)c3cccnn3)C2)cc1=O (stereo not drawn),–
CCOC(=O)NCC(=O)NCc1cccnc1,–
COC(=O)N1CCc2nc(C)nc(-c3ccc(Cl)cc3)c2CC1,–
CCc1ccc(N2CC(c3noc(-c4ccc(OC)nc4OC)n3)CC2=O)cc1 (stereo not drawn),35µM
COc1cccc(CN2CCC3(CC2)CN(c2ccncn2)CC3CO)c1OC (stereo not drawn),–
O=C1OCCC1N1CCC(c2nc3ccccc3s2)CC1 (stereo not drawn),–
CCOc1ccccc1C(=O)N1CCN(CCc2ccccn2)CC1,–
COCCCNCc1ccccc1C,–
O=C(NCCNC(=O)c1cc2ccccc2[nH]1)c1ccccn1,–
CN1CCC(Cn2ccc3c(N4CCOCC4)nc(-c4cccc(N[S+](C)(=O)[O-])c4)cc32)CC1,–
O=C(CCCc1nc2ccccc2[nH]1)N1CCc2c(nc3cc(-c4ccccc4)[nH]n3c2=O)C1,32µM
S=C(NCCSc1ccc(Cl)cc1)Nc1ccccc1Cl,–
CC(OC(=O)c1nn(C)c(=O)c2ccccc12)C(=O)Nc1ccc(S(=O)(=O)N2CCCCC2)cc1 (stereo not drawn),–
Cc1c(C(=O)NC(c2ccc(Cl)cc2)c2nccn2C)oc2ccccc12 (stereo not drawn),–
SMILES,KDM5B inh
CCC(C(=O)NCc1ccc(OC)cc1)c1ccccc1 (stereo not drawn),–
O=C(Nc1ccc(N2CCOCC2)cc1)[C@H]1CN(Cc2ccccc2)C[C@H]1C(=O)O,–
COc1ccc(-c2c(NC(=O)c3cccc([N+](=O)[O-])c3)oc3ccccc3c2=O)cc1OC,–
CCOc1ccc(-c2cc3c(N4CCC(C(=O)NCc5cccs5)CC4)nccn3n2)cc1,–
O=C(Cc1cccnc1)N1CCc2c(nc3cc(-c4ccccc4)[nH]n3c2=O)C1,28µM
CC(=O)Nc1cccc(NC(=O)CS(=O)(=O)c2cn(CC(=O)N3CCOCC3)c3ccccc23)c1,–
CCc1c(C)nn(CC(=O)NC2CCCN(c3ncccn3)C2)c1C (stereo not drawn),20µM
O=C(Cc1c[nH]c2ccccc12)OCc1ccc(Cl)cc1Cl,–
C[S+](=O)([O-])N1CC2ON=C(C(=O)NCc3cccnc3)C2C1 (stereo not drawn),–
COc1cccc(C2C(C#N)=C(N)OC3=C2C(=O)CC(c2ccccc2)C3)c1 (stereo not drawn),–
CCc1ccc(OCc2nn3c(=O)c4ccccc4nc3s2)cc1,–
COc1ccc(-c2cc3c(=O)n(CCNC(=O)c4c(F)cccc4Cl)ccn3n2)cc1,22µM
O=C(Cc1ccc(F)cc1)N1CCC2(C1)C(=O)N(CCc1ccccc1)c1ccccc12 (stereo not drawn),–
Cc1ccccc1CN1CCc2nc(C(=O)Nc3ccccc3)oc2CC1,28µM
O=S(=O)(NC[C@H]1O[C@@H](CO)[C@@H](O)[C@H]1N1CCN(c2ncccn2)CC1)c1ccccc1,–
Cc1noc2c(NCCN3CCOCC3)cc(-c3cccc(C(F)(F)F)c3)nc12,–
COc1ccc(NC(=O)CC(C)C)c2cccnc12,–
O=C(CCc1ccccc1)NCc1nnc2c(-c3nc(C4CC4)no3)cccn12,28.2µM
CC(Cc1ccccc1)NC(=O)C1CCC(C)(C(=O)O)C1(C)C (stereo not drawn),–
Cn1ccc2c(C(=O)NCCc3cnc[nH]3)nc(-c3cnn(Cc4ccccc4)c3)cc21,32µM
O=C(Cn1nnnc1-c1ccccc1)N1CCCCC1,–
CCC1(CO)CCCN(CCCOc2ccc(C(N)=O)cc2)C1 (stereo not drawn),–
N#Cc1nc(-c2ccc([N+](=O)[O-])cc2)oc1NCCN1CCOCC1,–
Cc1noc(C)c1-c1cc(-c2ccc(CO)cc2)cn2cncc12,35µM
CCOCCOC(=O)COc1ccc2c(=O)c(Oc3ccc(OC)cc3)c(C(F)(F)F)oc2c1,–
SMILES,KDM5B inh
COc1cccc(NC(=O)NC[C@H]2O[C@@H](CO)[C@@H](O)[C@H]2N2CCN(c3ccc(F)cc3)CC2)c1,–
NC(=O)CCc1nnc(SCC(=O)c2c[nH]c3ccccc23)n1C1CC1,–
CNC(=O)[C@@H]1CN(C(=O)c2ccc3[nH]ccc3c2)C[C@H]1COC,–
Cc1ccccc1CNC(=O)c1cc(=O)[nH]c2ccccc12,–
Cc1nc(CC(=O)Nc2cc(Cl)ccc2C)cs1,–
COc1cc(C(C)NS(C)(=O)=O)ccc1OCCC(C)C (stereo not drawn),–
CN(C)C(=O)CN1CCN(CC2CCCCC2)CC1,–
O=C(COC(=O)c1ccccc1Br)c1ccc([N+](=O)[O-])cc1,–
O=C(Nc1ccc(Cl)cc1Cl)N1CCc2[nH]c3ccc(F)cc3c2C1,31.6µM
CN1CCN(C(=O)c2cc3n(n2)CC(c2ccc(Br)cc2)OC3)CC1 (stereo not drawn),–
O=C(c1ccncc1)N1CCC(N2CC3CC(C2)[C@H]2CCCC(=O)N2C3)CC1 (stereo partly drawn),17.8µM
O=C(COc1ccc(Cl)cc1)Nc1cccc(-c2nnc3n2CCCC3)c1,–
O=C(Nc1ccc2c(c1)CCC2)c1cccc2ccccc12,–
COCCNC(=O)c1nc(-c2ccccc2OC)c2ccccn12,–
Cc1ccccc1-c1cnc2[nH]cc(CC(=O)N3CCOCC3)c2c1,35.5µM
COCCO[C@H]1C(=O)N(C2CCN(C(=O)C3CCOCC3)CC2)[C@H]1c1ccncc1,–
COc1cccc(NC(=O)c2cc[n+]([O-])cc2)c1,–
COc1ncccc1-c1nc(-c2c(C)noc2C)cc2c1cc(-c1ccccc1)n2C,–
COc1ccccc1CN1CCc2nc(C(=O)NCc3cccc(F)c3)oc2CC1,–
CC(CCNC(=O)c1ccncc1)c1ccccc1 (stereo not drawn),–
CC(=O)N1Cc2ccccc2CC2(CCN(CC3CCNC3)CC2)C1 (stereo not drawn),–
COc1ccc(C(=O)N2CCC(C(=O)N3CCCCCCNC(=O)CC3)CC2)cc1F,–
Cc1ccn2cc(CNC(=O)c3cccc(C(F)(F)F)c3)nc2c1,–
